Source: PubChem
HP1b binding inh: HTS for Inhibitors of HP1-beta Chromodomain Interactions with Methylated Histone Tails | Chromobox protein homolog 1 (Homo sapiens), P83916 | AlphaScreen HP1-beta / biotin-H3K9me3 peptide binding | Potency, µM (titrated, usually from 114 µM), without a hit: at the top dose activity change, negative = inhibition, most hits filed as inhibitors | hit rate 0.56% among 390,000; also: nearly all actives have a fitted effect of over 70% in size
Target sequence (P83916 whole entry, looked up): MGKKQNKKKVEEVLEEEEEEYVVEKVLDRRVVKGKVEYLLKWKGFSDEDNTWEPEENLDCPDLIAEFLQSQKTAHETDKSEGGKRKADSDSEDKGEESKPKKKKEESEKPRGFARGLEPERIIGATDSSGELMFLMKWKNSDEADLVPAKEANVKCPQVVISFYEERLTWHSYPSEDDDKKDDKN
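AlphaScreen: HP1-beta (50 nM) preformed 30 min with biotin-H3(1-18)K9me3 peptide (50 nM) in PBS pH 7.4, 0.01% Tween-20. Compound added for 30 min at RT, then streptavidin donor/nickel chelate acceptor beads (10 ug/mL) for 30 min.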
BAZ2B block: qHTS Assay for Inhibitors of BAZ2B; AID 504333, 2011; Bromodomain adjacent to zinc finger domain protein 2B (Homo sapiens), Q9UIF8; hit rate 4.4% among 360,000; Potency, µM (doses to about 114 µM), for inactives: top-dose activity change, negative = inhibition, most hits filed as inhibitors; AlphaScreen BAZ2B-H3K14Ac peptide displacement; also: % is scaled to controls: 0 for no effect and ±100 for the full control effect; nearly all actives have a fitted effect of over 60% in size
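Protein-peptide AlphaScreen: BAZ2B 50 nM, b-H3K14Ac 50 nM, 1x PBS pH 7.4 + 0.01% Tween-20. Preincubation 30 min RT; cpd 30 min RT (top 110 uM); beads 20 min RT, light-protected.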
JMJD2A Tudor: qHTS Assay for Inhibitors of JMJD2A-Tudor Domain; AlphaScreen JMJD2A-Tudor / H3K4me3 peptide binding; Potency, µM (highest dose often 114 µM), for the others: top-dose activity change, negative = inhibition, usual class: inhibitors; hit rate 4.4% among 390,000; AID 504339, 2011; also: % is scaled to controls: 0 for no effect and ±100 for the full control effect; nearly all actives have a fitted effect of over 50% in size
TDP1 inh: qHTS Assay for Inhibitors of Tyrosyl-DNA Phosphodiesterase (TDP1); Tyrosyl-DNA phosphodiesterase 1 (Homo sapiens), Q9NUW8; recombinant TDP1, AlphaScreen DNA substrate cleavage; Potency, µM (series often up to 130 µM), for the others: top-dose activity change, negative = inhibition, usual class: inhibitors; hit rate 0.28% among 350,000; AID 485290, 2010; also: % is scaled to controls: 0 for no effect and ±100 for the full control effect; nearly all actives have a fitted effect of over 40% in size
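AlphaScreen read-out: signal falls as enzyme removes the 3' tyrosine-FITC from a 5'-biotinylated DNA oligo (15 nM, 5 min, RT). Enzyme was E. coli-made recombinant Tdp1 at 1 nM, exposed to compound for 15 min beforehand; beads 10 ug/ml, 10 min.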
G9a block: qHTS Assay for Inhibitors of Histone Lysine Methyltransferase G9a; G9a H3K9 monomethylation, AlphaScreen, 2 h; Potency, µM (highest dose often 102 µM), for inactives: top-dose activity, negative = inhibition, hits mostly inhibitors; hit rate 8.8% among 350,000; AID 504332, 2011; Histone-lysine N-methyltransferase EHMT2 (Homo sapiens), Q96KQ7; also: % is scaled to controls: 0 for no effect and ±100 for the full control effect; nearly all actives have a fitted effect of over 75% in size
Target sequence (Q96KQ7 913-1193 limits assumed): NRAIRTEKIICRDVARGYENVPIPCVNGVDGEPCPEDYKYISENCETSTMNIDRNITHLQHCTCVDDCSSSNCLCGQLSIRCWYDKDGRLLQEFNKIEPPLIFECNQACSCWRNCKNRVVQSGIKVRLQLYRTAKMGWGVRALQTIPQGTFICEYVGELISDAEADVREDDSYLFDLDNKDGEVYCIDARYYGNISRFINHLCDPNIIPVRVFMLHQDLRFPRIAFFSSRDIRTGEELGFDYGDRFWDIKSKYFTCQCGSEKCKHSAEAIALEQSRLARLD
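G9a (20 nM) preincubated 15 min RT with compounds, then 500 nM biotinylated H3K9 peptide and 20 uM SAM added; 2 h RT reaction. Monomethyl-H3K9 product detected by AlphaScreen with anti-H3K9me1 antibody, streptavidin donor and anti-rabbit IgG acceptor beads.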
Sfp inh: qHTS Assay for Inhibitors of Bacillus subtilis Sfp phosphopantetheinyl transferase (PPTase); 4'-phosphopantetheinyl transferase ffp (Bacillus subtilis), Q9F4F7; Biochemical Sfp PPTase activity, qHTS; Potency, µM, inactives show largest response in the series, negative = inhibition, hits mostly inhibitors; hit rate 3.5% among 310,000; AID 1490, 2009;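 also: the enzyme is Sfp with the accession as filed and its product quenches rhodamine fluorescence; 0% = enzyme reaction without inhibitor and -100% = no enzyme wells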
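Sfp 15 nM + cpd, 15 min RT; start w/ rhodamine-CoA 5 uM, BHQ-2-YbbR 12.5 uM (final); 50 mM Hepes pH 7.6, 10 mM MgCl2, 0.01% NP-40, 0.01% BSA; read 525/598 nm at 0 and 30 min.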
Active calls of the source: *; ? = inconclusive; . = no result shown; [ ] = another dose, or the depositor's remark. Rows were chosen to be rich in hits. Some 12% of all compounds tested hit in one or more screens of this group. Calls follow the shape of the dose curve; as a rule, active = well fitted curve in the direction sought with a large enough effect; inconclusive = small, poorly fitted or top-dose-only effect, or another doubt; inactive = no such curve, though single readings can be large; an effect the other way counts as inactive or inconclusive. Potency is read from the fitted curve at half-maximal effect.

SMILES	HP1b binding inh	BAZ2B block	JMJD2A Tudor	TDP1 inh	G9a block	Sfp inh
Cc1ccc(N(CC(=O)NCCSc2ccccc2)S(=O)(=O)c2ccc(F)cc2)cc1	62%	1%	-17%	-3%[12.3 µM]	-44%[59 µM]	.
N#C/C(=C(/O)COc1ccccc1)c1nc2ccccc2s1	26%	-8%	-21%	5%	?	9%
CCCCCCCC[N+](CCCCCCCC)(CCCCCCCC)CCCCCCCC	.	.	.	0%	.	.
CN(CC(=O)Nc1ccccc1Cl)C(=O)CSc1nnc(-c2ccco2)n1C	47%	5%	2%	-3%[56.1 µM]	10%[2.33 µM]	.
NS(=O)(=O)c1ccc(NC(=O)Nc2ccc(Cl)cc2)cc1	26%	3%	-20%	2%	15%	4%
CC(=O)NC1=NC(=O)/C(=C/c2cc(C)n(-c3cccc(C(=O)O)c3)c2C)S1	?	16µM*	?	3.5µM*	20µM*	40µM*
COc1ccccc1CNC(=O)CCS(=O)(=O)c1cccs1	29%	15%	-15%	7%	45µM*	-12%
CCCCc1ccc(NC(=O)CSc2nc(=O)n(CCN(CC)CC)c3c2CCC3)cc1	8%	-1%	-34%	.	50µM*	.
COc1ccc(NC(=O)CC(c2ccccc2)c2ccco2)cc1 (stereo not given)	15%	-35%	-7%	-5%	?	45µM*
CCOC(=O)N1CCN(c2nc(-c3ccc(Cl)cc3)cs2)CC1	55%	-13%	-7%	-3%	11µM*	?
Cc1ccc(C(=O)CSc2nnc(-c3ccco3)n2C)cc1	-17%	-14%	8.9µM*	-8%	.	18%
CCCC(=O)Nc1ccc(C2C(=O)c3ccccc3C2=O)cc1	-16%	?	-24%	.	79µM*	0%
CC(C)(NO)/C(=N\O)c1ccccc1	71µM*	40µM*	13µM*	-3%	10µM*	-7%
O=C(O)c1ccccc1N=Nc1c(O)[nH]c2ccc([N+](=O)[O-])cc12	71µM*	50µM*	?	.	25µM*	-16%
COc1ccc(C(=O)N/N=C/c2ccccn2)cc1OC	7%	?	?	8%	3%	?
COc1cc(/C=N/NC(=O)NC23CC4CC(CC(C4)C2)C3)ccc1O	1%	?	-33%	.	56µM*	-13%
Cc1ccc2nc(NC(=O)c3ccc(N4C(=O)CCC4=O)cc3)sc2c1	32%	?	-25%	5%	11µM*	0%
O=C(C1=C(O)C(=O)N(Cc2ccco2)C1c1cccc(Cl)c1)c1ccco1 (stereo not given)	25%	5%	-21%	2%	54%	-15%
O=c1[nH]c(=O)c2[nH]c(=O)n(-c3ccccc3)c2[nH]1	2%	.	-6%	.	.	.
O=C(CN(c1ccccc1)S(=O)(=O)c1ccccc1)NCCSCc1ccco1	-16%	50µM*	56µM*	28µM*	?	-20%
CCNS(=O)(=O)c1ccc(CCC(=O)N2CCCC2)cc1	41%	-24%	0%	.	13%	11%
COc1ccc(-c2nc3c(c(SCC(=O)N4CCCCC4)n2)Cc2c(CO)cnc(C)c2O3)cc1	8%	?	-22%	5%	?	.
CCCCCCCCCCCCCC[N+](C)(C)C	.	.	.	6%	-1%[12.7 µM]	11µM*
COc1ccc(Cn2c(CCC(=O)NCc3ccc(Cl)cc3)nc3cccnc32)cc1	72%	17%	-25%	3%	17%[59 µM]	.
CCSc1nc2ccccc2n1C(=O)/C=C/c1ccc(OC)c(OC)c1	10%	-5%	-11%	-3%	?	56µM*
SMILES	HP1b binding inh	BAZ2B block	JMJD2A Tudor	TDP1 inh	G9a block	Sfp inh
CCOC(=O)Cc1csc(NC(=O)NC2(C(F)(F)F)Oc3ccccc3O2)n1	13%	?	-6%	5%	8.9µM*	45µM*
O=C(O)c1ccc(-c2ncc[nH]2)cc1	5%	0%	20µM*	7%	-37%	-7%
COc1ccc(S(=O)(=O)N2CCOCC2)cc1NC(=O)CCNC(=O)c1ccc([N+](=O)[O-])cc1	23%	9%	-15%	1%	3.5µM*	.
Cc1ccc(NC(=O)C2CCN(C(=O)c3sc4nc[nH]c(=O)c4c3C)CC2)cc1F	20%[57 µM]	2%	-19%	3%	-2%[59 µM]	.
Cc1ccc(NC(=S)Nc2ccc(C(C)C)cc2)cc1S(=O)(=O)N1CCCCCC1	-23%	-13%	-25%	1%	45µM*	56µM*
COc1cc2c(cc1OC)CN(CC(=O)Nc1ccc(Cl)c(S(=O)(=O)N(C)C)c1)CC2	.	-26%	.	-5%	45µM*	9%
O=C(COc1ccc(F)cc1Cl)Nc1ccc(N2CCOCC2)cc1N1CCOCC1	-4%	-10%	-28%	0%	35µM*	.
O=C(Cc1cccs1)Nc1ccc(S(=O)(=O)N2CCCCC2)cc1	-6%	55%	?	3%	8.9µM*	-2%
Cc1ccc(-n2c(C)nnc2SC(C)C(=O)N2CCCC2)cc1 (stereo not given)	35%	-10%	4%	.	-3%	13%
Cc1cc(-n2c(=S)sc3c(=O)n(-c4ccc(F)cc4)c(SCC(=O)O)nc32)ccc1Cl	6%	-2%	-8%	.	-18%	?
CC(=O)c1sc(NC(=O)c2c(F)cccc2F)nc1C	21%	?	-18%	2%	-25%[59 µM]	2%
Cc1ccc(OCCCNCCO)c(Br)c1	36%	0%	-7%	0%	-33%[59 µM]	19%
O=C1C2CC=C(Cl)CC2C(=O)N1CCCCCCN1C(=O)C2CC=C(Cl)CC2C1=O (stereo not given)	?	45µM*	45µM*	.	11µM*	0%
COc1ccc(Cl)cc1S(=O)(=O)n1cnc2ccccc21	50%	21%	4%	3%	?	7%
Cc1[nH]n2c(=O)cc(-c3ccc(Cl)cc3)nc2c1-c1ccccc1	-4%	32µM*	?	14%	4%[59 µM]	.
Cc1cc(C)n2nc(C(=O)Nc3nccs3)nc2n1	27%	4%	11µM*	7%	-9%	-7%
CCOC(=O)COc1nc(C)c(Br)c(OC)n1	18%	0%	-1%	2%	?	-3%
